High-throughput results as filed in PubChem BioAssay.
D2 ag-1: activates the human D2 dopamine receptor; P14416; HEK293 T-REx D2 cells, calcium flux agonist mode; activation, % at 2 µM; actives 0.53% (n = 340,000);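 active means activation over 3 SD above normal in the single-dose calcium agonist read, cut at about 30% in these data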; further: 0% is about no effect
Target sequence (P14416 whole entry, looked up): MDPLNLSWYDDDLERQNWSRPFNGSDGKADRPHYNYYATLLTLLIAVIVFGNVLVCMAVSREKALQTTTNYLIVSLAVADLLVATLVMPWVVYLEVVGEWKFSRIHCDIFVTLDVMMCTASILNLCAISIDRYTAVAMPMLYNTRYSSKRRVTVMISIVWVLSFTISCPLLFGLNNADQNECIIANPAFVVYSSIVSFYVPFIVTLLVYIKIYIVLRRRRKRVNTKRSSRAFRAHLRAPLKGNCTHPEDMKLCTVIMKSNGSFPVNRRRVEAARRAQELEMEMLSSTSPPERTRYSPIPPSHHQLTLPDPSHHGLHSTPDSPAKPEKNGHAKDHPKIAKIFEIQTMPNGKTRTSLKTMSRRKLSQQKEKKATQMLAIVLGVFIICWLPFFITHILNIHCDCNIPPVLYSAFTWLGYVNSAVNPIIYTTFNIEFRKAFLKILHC
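Agonism scored from kinetic calcium signal (1 read/sec, 180 s) following compound pin transfer, after a 10 s baseline. Cells: HEK293 Trex line expressing inducible D2 receptor coupled to calcium, dye-loaded after overnight culture at 30 C.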
D2 PAM-1: positive allosteric modulators of human D2 dopamine receptor; P14416; potentiation, % (no concentration beside the values); AID 624464; actives 0.23% (n = 360,000); DiscoveRx D2 beta-arrestin cells, luminescence, 90 min; 100% = 57 uM dopamine signal; in the data active means potentiation above about 50%; inconclusive means mostly about 30% to 49%
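PathHunter D2 cells, attached overnight at 37 deg C, received compound in DMSO plus dopamine at EC20 (50 nM final) for 90 min at 37 deg C. Beta-arrestin recruitment was read as luminescence after 1 h with detection reagent at ambient temperature.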
D2 PAM-2: positively modulates the human D2 dopamine receptor allosterically. P14416. HEK293 T-REx D2, calcium flux, EC20 dopamine potentiation. potentiation, % at 10 µM. actives 0.34% (n = 340,000). AID 485347;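 active means potentiation over 3 SD above the plate norm, cut at about 30% in these data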; further: 0% is about no effect
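Using a no-wash calcium dye in inducible, force-coupled HEK293 Trex cells expressing D2, we tracked fluorescence each second for 180 s after compound, then for 180 s after EC20 dopamine to detect augmented signalling.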
D2 ag-2: agonists of human D2 dopamine receptor (beta-arrestin). P14416. actives 0.084% (n = 360,000). activation, % (test concentration not listed). DiscoveRx PathHunter D2 beta-arrestin, luminescence, 90 min; 100% = 57 uM dopamine signal. AID 624465; in the data active means activation above about 40%; inconclusive means between about 15% and that limit
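DiscoveRx PathHunter D2 beta-arrestin cells (2,100/well) attached overnight, then compound-stimulated 90 min at 37 C in HBSS/10 mM HEPES/0.1% Tween-20 buffer; beta-galactosidase complementation read by luminescence after 1 h at ambient temperature. Dopamine 57 uM final (EC100) as control.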
D2 antagonist: antagonizes the human D2 dopamine receptor; HEK293 TREx D2 cells, calcium flux, dopamine EC80; P14416; inhibition, % at 10 µM; actives 2% (n = 340,000); in the data active means inhibition above about 30%; inactive means below that, where a call was filed; further: 0% is about no effect
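Read-out: kinetic calcium fluorescence (1 cycle/s) in inducible HEK293 T-REx D2 cells after an EC80 dopamine addition that followed 180 s compound preincubation. Loss of the dopamine response indicates antagonism.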
D3 ag: activates human D3 dopamine receptor beta-arrestin recruitment; shares compounds with D2 ag-1; DiscoveRx D3 beta-arrestin cells, luminescence, 90 min; Potency, µM (doses to about 76.9 µM), inactives show top-dose activation, most hits filed as activators; actives 4% (n = 2,300);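 further: potency means the concentration at half of the fitted maximal effect; 100% = dopamine control response; nearly all actives have a fitted effect of over 70% in size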
D2 ag-3: D2 receptor agonism, beta-arrestin counterscreen; shares compounds with D2 ag-1; DiscoveRx PathHunter D2 beta-arrestin, luminescence, 90 min; response scale: percent relative to full dopamine signal; Potency, µM (highest dose often 76.9 µM), for inactives: top-dose activation, hits mostly activators; actives 5.9% (n = 2,300); AID 720507; further: potency means the concentration at half of the fitted maximal effect; % of control where 0% means no effect; nearly all actives have a fitted effect of over 70% in size
An asterisk follows results filed as active; ? = inconclusive; / = not tested or not shown; ! = a repeat was not active. Shown are actives, neighbours in structure and some others; about 2.4% of the full set was active somewhere. Unless noted, the call rests on the fitted dose curve; in most records, active means well fitted activation curve with a large enough effect; inconclusive means small, poorly fitted or top-dose-only effect; inactive means flat fitted curve, though single readings scatter.

SMILES | D2 ag-1 | D2 PAM-1 | D2 PAM-2 | D2 ag-2 | D2 antagonist | D3 ag | D2 ag-3
CC(=O)Nc1ccc(NS(=O)(=O)c2ccc3c(c2)oc(=O)n3C)cc1 | 0.7 | 2.5 | 12.3 | 2.7 | 6.7 | / | /
CCC(Sc1nc2nccnc2c(=O)n1Cc1ccc(OC)cc1)C(=O)NC1CCCCC1 (configuration not stated) | 0.2 | / | 1.6 | / | / | / | /
O=C(CCc1nc2ccccc2c(=O)[nH]1)N1CCN(C/C=C/c2ccccc2)CC1 | 18.8 | -10.7 | -31.1 | 4.1 | 9.9 | 16.1% | ?
CCOc1ccc(N(C(=O)c2ccc(OC)cc2)S(=O)(=O)c2ccc3c(c2)n(C)c(=O)n3C)cc1 | / | / | 14.7 | / | / | / | /
O=C(CC(=O)NCc1ccc(Cl)cc1)NCc1ccc(Cl)cc1 | 0.9 | -2.5 | -16.2 | 5.8 | 7.4 | / | /
C#CCOCCOCCOCCNc1nc(OC)nc(N2CCN(C(=O)[C@H](CCC(=O)O)n3cc(C(N)CO)nn3)CC2)n1 (some centres not stated) | 0.5 | -7.9 | 7.8 | -1.3 | 7.0 | / | /
CCOC(=O)C1CCN(CC(=O)Nc2c(C(=O)OC)[nH]c3ccc(Cl)cc23)CC1 | 0.4 | 10.5 | / | 8.3 | -12.4 | / | /
Cc1cccc(C)c1OCc1n[nH]c(=S)n1-c1ccccc1 | 0.5 | -5.9 | -0.4 | 9.5 | -10.7 | / | /
Cc1cc(C(=O)NC(C)C2CC2)c(Cl)cc1Cl (configuration not stated) | 0.0 | -24.5 | 5.7 | 0.2 | -8.9 | / | /
CCCCN(CC)CCNC(=O)c1cc2c(-c3ccc(Cl)cc3)nn(C)c2s1 | 44.3*! | 56.7* | -22.2 | 74.9* | 71.8* | ? | 25.1µM*
O=C1C2CC=CCC2C(=O)N1c1ccc(N2CCN(c3ccccn3)CC2)c([N+](=O)[O-])c1 (configuration not stated) | 26.4 | 7.0 | -22.0 | 1.9 | 17.7 | ? | 8.5%
Cc1cc(NC(=O)COc2coc(CN3CCN(c4ccccc4)CC3)cc2=O)no1 | / | -0.3 | / | 14.6 | / | 3.2% | 25.2%
Cc1ccc(NC(=O)c2ccc(-n3cncn3)c([N+](=O)[O-])c2)cc1 | 0.9 | -7.1 | 2.7 | 1.9 | -26.7 | / | /
O=C(Cc1cccc(NC(=O)C2CCN(C(=O)C3CC3)CC2)c1)Nc1cccc(C(=O)N2CCCC2)c1 | 0.8 | 9.6 | 4.4 | 1.8 | 2.2 | -3.8% | -4.7%
OC(COc1ccc(Cl)cc1)CN1CCN(c2ccccc2)CC1 (configuration not stated) | 19.4 | -16.1 | -25.1 | 1.9 | 71.4* | ? | 2.4%
COc1ccc(CCNC(=O)C2Cc3ccccc3C(=O)O2)cc1 (configuration not stated) | 0.5 | -4.4 | 9.2 | -0.8 | 8.5 | / | /
COc1ccc(NC(=O)CSc2ccc3nnc(CCNC(=O)c4ccccc4)n3n2)cc1 | 0.0 | -9.2 | -2.9 | -3.2 | 21.2 | -7.6% | 2.5%
CCc1cccc(CC)c1NC(=O)Cc1csc(C)n1 | -0.6 | / | 0.0 | / | / | / | /
COC(=O)c1cc2c(ccn2-c2ccc(F)cc2)n1Cc1ccc(OC)cc1 | 4.6 | -6.2 | 2.7 | 4.1 | 28.3 | -13.6% | ?
COc1ccccc1-c1cc(C(=O)NCc2ccc(Cl)cc2)no1 | / | -17.0 | / | -2.3 | / | / | /
CC(=O)N1c2ccc(S(=O)(=O)NCC3CCC(C(=O)Nc4cc(C)cc(C)c4)CC3)cc2CC1C (configuration not stated) | 0.1 | / | / | / | / | / | /
COc1ccccc1C(=O)NC(CCSC)C(=O)OCC(=O)N1CCCC1=O (configuration not stated) | -0.7 | -4.6 | -8.3 | -1.9 | -21.3 | -3.1% | -0.6%
CN(CCC(=O)Nc1ccc2c(c1)OCO2)Cc1ccccc1 | 0.9 | -24.1 | -5.4 | -1.5 | -25.9 | / | /
CC(C)N1CCN(Cc2cccc(-c3ccco3)c2)CC1CCO (configuration not stated) | 0.0 | -15.7 | -3.2 | 2.9 | 14.0 | -7.7% | -6.3%
CN(Cc1ccccc1)C(=O)c1ccc(NC(=O)Cc2cccc(NC(=O)C3CCCN(C(=O)C4CCC4)C3)c2)cc1 (configuration not stated) | 0.6 | -14.4 | 8.5 | -3.0 | -3.9 | -2.8% | 5.7%
SMILES | D2 ag-1 | D2 PAM-1 | D2 PAM-2 | D2 ag-2 | D2 antagonist | D3 ag | D2 ag-3
CCOC(=O)c1c(N)n(-c2ccc(N)cc2)c2nc3ccccc3nc12 | 44.0* | 5.7 | -13.6 | 2.0 | -1.0 | -12.5% | -7.4%
CC(C)[C@H](Nc1ccc(S(=O)(=O)N2CCOCC2)cc1[N+](=O)[O-])C(=O)OCC(N)=O | -0.2 | -1.1 | -1.2 | 0.8 | -0.3 | / | /
COc1cc(Br)cc(CN2CCN(c3ncccn3)CC2)c1O | 76.5* | 81.4* | -18.2 | 52.2* | 73.9* | ? | 7.94µM*
COc1cccc(CN2CCN(c3ncccn3)CC2)c1OC | 81.3* | 9.8 | -17.9 | ? | 60.3* | 14.0% | ?
OCC1(Cc2ccc(Cl)cc2)CCN(CCCc2ccccc2)CC1 | 77.6* | -0.1 | -10.5 | 40.6* | 69.1* | -4.6% | ?
Cn1nnnc1Sc1ncnc2scc(-c3ccc(F)cc3)c12 | / | 1.2 | / | -1.9 | / | -1.9% | -4.2%
CCOc1ccccc1N1CCN(Cc2cccc(OC)c2OC)CC1 | 26.2 | 4.0 | -31.6 | 2.0 | 87.4* | -22.0% | -2.7%
Cn1c(CCN2CCN(c3ccccn3)CC2)nc2cc(NS(=O)(=O)c3ccccc3)ccc21 | / | -24.8 | / | 12.8 | / | ? | ?
CCOC(=O)c1ccc(NC(=O)CSc2nnc(C3CC3)n2C)cc1 | -0.2 | -10.8 | 11.1 | -3.5 | -11.0 | / | /
CC(=O)c1ccc(OCC(O)CN2CCc3ccccc3C2)cc1 (configuration not stated) | 43.2* | -17.3 | -42.4 | 0.9 | 0.3 | -11.3% | -4.1%
CCOC(=O)c1[nH]c2ccc(Br)cc2c1NC(=O)CCN1CCCC(C)(C)C1 | 60.2* | -28.8 | -18.4 | -5.9 | -3.7 | -12.9% | -2.8%
O=C(Nc1cccc2ccccc12)c1ccc([N+](=O)[O-])o1 | 0.2 | 7.8 | -11.4 | 2.0 | 1.5 | / | /
Cc1c(C(=O)N2CCN(c3ccccc3)CC2)oc2c(Cl)cccc12 | -1.3 | -10.5 | 7.4 | 0.5 | 13.2 | -6.4% | -2.9%
COc1ccc(Cl)cc1C(=O)NCCS(=O)(=O)N1CCN(c2ccccc2OC)CC1 | / | / | -11.0 | / | / | / | /
CCOC(=O)C1CCN(Cc2cnc(NC(=O)OC)s2)CC1 | 60.3* | -21.5 | -13.3 | 8.3 | 18.3 | -2.2% | 8.1%
CCCNC(=O)C1=C(C)C(=O)OC12CCC(C)CC2 (configuration not stated) | 0.4 | -0.8 | 15.0 | -0.8 | -5.4 | / | /
